Measurements reported in publication PMC8222333, “AsCas12a ultra nuclease facilitates the rapid generation of therapeutic cell medicines”.

B1: CAGC (dsDNA)
DNA 1: GCTATCTAGTGCTCAGTACGCACTGCAGCAGGAAACTTCTGGCAGGACCAGGTCATGAGATCGGAAGAGCACACGTCTGAACTCCAGTCA
DNA 2: TGACTGGAGTTCAGACGTGTGCTCTTCCGATCTCATGACCTGGTCCTGCCAGAAGTTTCCTGCTGCAGTGCGTACTGAGCACTAGATAGC
RNA: AAUUUCUACUCUUGUAGAUAGGAAACUUCUGGCAGGACC
B2: CCCT (dsDNA)
DNA 1: GCTATCTAGTGCTCAGTACGCACTGCCCTAGGAAACTTCTGGCAGGACCAGGTCATGAGATCGGAAGAGCACACGTCTGAACTCCAGTCA
DNA 2: TGACTGGAGTTCAGACGTGTGCTCTTCCGATCTCATGACCTGGTCCTGCCAGAAGTTTCCTAGGGCAGTGCGTACTGAGCACTAGATAGC
RNA: AAUUUCUACUCUUGUAGAUAGGAAACUUCUGGCAGGACC
B3: CCAC (dsDNA)
DNA 1: GCTATCTAGTGCTCAGTACGCACTGCCACAGGAAACTTCTGGCAGGACCAGGTCATGAGATCGGAAGAGCACACGTCTGAACTCCAGTCA
DNA 2: TGACTGGAGTTCAGACGTGTGCTCTTCCGATCTCATGACCTGGTCCTGCCAGAAGTTTCCTGTGGCAGTGCGTACTGAGCACTAGATAGC
RNA: AAUUUCUACUCUUGUAGAUAGGAAACUUCUGGCAGGACC
B4: CAGG (dsDNA)
DNA 1: GCTATCTAGTGCTCAGTACGCACTGCAGGAGGAAACTTCTGGCAGGACCAGGTCATGAGATCGGAAGAGCACACGTCTGAACTCCAGTCA
DNA 2: TGACTGGAGTTCAGACGTGTGCTCTTCCGATCTCATGACCTGGTCCTGCCAGAAGTTTCCTCCTGCAGTGCGTACTGAGCACTAGATAGC
RNA: AAUUUCUACUCUUGUAGAUAGGAAACUUCUGGCAGGACC
B5: CCAT (dsDNA)
DNA 1: GCTATCTAGTGCTCAGTACGCACTGCCATAGGAAACTTCTGGCAGGACCAGGTCATGAGATCGGAAGAGCACACGTCTGAACTCCAGTCA
DNA 2: TGACTGGAGTTCAGACGTGTGCTCTTCCGATCTCATGACCTGGTCCTGCCAGAAGTTTCCTATGGCAGTGCGTACTGAGCACTAGATAGC
RNA: AAUUUCUACUCUUGUAGAUAGGAAACUUCUGGCAGGACC
B6: CGAC (dsDNA)
DNA 1: GCTATCTAGTGCTCAGTACGCACTGCGACAGGAAACTTCTGGCAGGACCAGGTCATGAGATCGGAAGAGCACACGTCTGAACTCCAGTCA
DNA 2: TGACTGGAGTTCAGACGTGTGCTCTTCCGATCTCATGACCTGGTCCTGCCAGAAGTTTCCTGTCGCAGTGCGTACTGAGCACTAGATAGC
RNA: AAUUUCUACUCUUGUAGAUAGGAAACUUCUGGCAGGACC
B7: CCAG (dsDNA)
DNA 1: GCTATCTAGTGCTCAGTACGCACTGCCAGAGGAAACTTCTGGCAGGACCAGGTCATGAGATCGGAAGAGCACACGTCTGAACTCCAGTCA
DNA 2: TGACTGGAGTTCAGACGTGTGCTCTTCCGATCTCATGACCTGGTCCTGCCAGAAGTTTCCTCTGGCAGTGCGTACTGAGCACTAGATAGC
RNA: AAUUUCUACUCUUGUAGAUAGGAAACUUCUGGCAGGACC
B8: CCGC (dsDNA)
DNA 1: GCTATCTAGTGCTCAGTACGCACTGCCGCAGGAAACTTCTGGCAGGACCAGGTCATGAGATCGGAAGAGCACACGTCTGAACTCCAGTCA
DNA 2: TGACTGGAGTTCAGACGTGTGCTCTTCCGATCTCATGACCTGGTCCTGCCAGAAGTTTCCTGCGGCAGTGCGTACTGAGCACTAGATAGC
RNA: AAUUUCUACUCUUGUAGAUAGGAAACUUCUGGCAGGACC
B9: CGCA (dsDNA)
DNA 1: GCTATCTAGTGCTCAGTACGCACTGCGCAAGGAAACTTCTGGCAGGACCAGGTCATGAGATCGGAAGAGCACACGTCTGAACTCCAGTCA
DNA 2: TGACTGGAGTTCAGACGTGTGCTCTTCCGATCTCATGACCTGGTCCTGCCAGAAGTTTCCTTGCGCAGTGCGTACTGAGCACTAGATAGC
RNA: AAUUUCUACUCUUGUAGAUAGGAAACUUCUGGCAGGACC
B10: CGAG (dsDNA)
DNA 1: GCTATCTAGTGCTCAGTACGCACTGCGAGAGGAAACTTCTGGCAGGACCAGGTCATGAGATCGGAAGAGCACACGTCTGAACTCCAGTCA
DNA 2: TGACTGGAGTTCAGACGTGTGCTCTTCCGATCTCATGACCTGGTCCTGCCAGAAGTTTCCTCTCGCAGTGCGTACTGAGCACTAGATAGC
RNA: AAUUUCUACUCUUGUAGAUAGGAAACUUCUGGCAGGACC
B11: CCGA (dsDNA)
DNA 1: GCTATCTAGTGCTCAGTACGCACTGCCGAAGGAAACTTCTGGCAGGACCAGGTCATGAGATCGGAAGAGCACACGTCTGAACTCCAGTCA
DNA 2: TGACTGGAGTTCAGACGTGTGCTCTTCCGATCTCATGACCTGGTCCTGCCAGAAGTTTCCTTCGGCAGTGCGTACTGAGCACTAGATAGC
RNA: AAUUUCUACUCUUGUAGAUAGGAAACUUCUGGCAGGACC
B12: CGAT (dsDNA)
DNA 1: GCTATCTAGTGCTCAGTACGCACTGCGATAGGAAACTTCTGGCAGGACCAGGTCATGAGATCGGAAGAGCACACGTCTGAACTCCAGTCA
DNA 2: TGACTGGAGTTCAGACGTGTGCTCTTCCGATCTCATGACCTGGTCCTGCCAGAAGTTTCCTATCGCAGTGCGTACTGAGCACTAGATAGC
RNA: AAUUUCUACUCUUGUAGAUAGGAAACUUCUGGCAGGACC
B13: CGAA (dsDNA)
DNA 1: GCTATCTAGTGCTCAGTACGCACTGCGAAAGGAAACTTCTGGCAGGACCAGGTCATGAGATCGGAAGAGCACACGTCTGAACTCCAGTCA
DNA 2: TGACTGGAGTTCAGACGTGTGCTCTTCCGATCTCATGACCTGGTCCTGCCAGAAGTTTCCTTTCGCAGTGCGTACTGAGCACTAGATAGC
RNA: AAUUUCUACUCUUGUAGAUAGGAAACUUCUGGCAGGACC
B14: CAGT (dsDNA)
DNA 1: GCTATCTAGTGCTCAGTACGCACTGCAGTAGGAAACTTCTGGCAGGACCAGGTCATGAGATCGGAAGAGCACACGTCTGAACTCCAGTCA
DNA 2: TGACTGGAGTTCAGACGTGTGCTCTTCCGATCTCATGACCTGGTCCTGCCAGAAGTTTCCTACTGCAGTGCGTACTGAGCACTAGATAGC
RNA: AAUUUCUACUCUUGUAGAUAGGAAACUUCUGGCAGGACC
B15: CATT (dsDNA)
DNA 1: GCTATCTAGTGCTCAGTACGCACTGCATTAGGAAACTTCTGGCAGGACCAGGTCATGAGATCGGAAGAGCACACGTCTGAACTCCAGTCA
DNA 2: TGACTGGAGTTCAGACGTGTGCTCTTCCGATCTCATGACCTGGTCCTGCCAGAAGTTTCCTAATGCAGTGCGTACTGAGCACTAGATAGC
RNA: AAUUUCUACUCUUGUAGAUAGGAAACUUCUGGCAGGACC
B16: CCGT (dsDNA)
DNA 1: GCTATCTAGTGCTCAGTACGCACTGCCGTAGGAAACTTCTGGCAGGACCAGGTCATGAGATCGGAAGAGCACACGTCTGAACTCCAGTCA
DNA 2: TGACTGGAGTTCAGACGTGTGCTCTTCCGATCTCATGACCTGGTCCTGCCAGAAGTTTCCTACGGCAGTGCGTACTGAGCACTAGATAGC
RNA: AAUUUCUACUCUUGUAGAUAGGAAACUUCUGGCAGGACC
B17: CCAA (dsDNA)
DNA 1: GCTATCTAGTGCTCAGTACGCACTGCCAAAGGAAACTTCTGGCAGGACCAGGTCATGAGATCGGAAGAGCACACGTCTGAACTCCAGTCA
DNA 2: TGACTGGAGTTCAGACGTGTGCTCTTCCGATCTCATGACCTGGTCCTGCCAGAAGTTTCCTTTGGCAGTGCGTACTGAGCACTAGATAGC
RNA: AAUUUCUACUCUUGUAGAUAGGAAACUUCUGGCAGGACC

Each binder was assayed against dAsCas12a S542R (Acidaminococcus sp., UniProt U2UMQ6 1-1307, S542R;D908A;E993A;D1235A) (assay: Spec-seq (native PAGE EMSA with sequencing of bound and unbound); 25 mM Tris-HCl pH 7.4, 150 mM KCl, 5 mM MgCl2, 10% glycerol, 1 mM DTT, 40 ng/uL salmon sperm DNA; 400 nM Cas12a, 480 nM crRNA, 50 nM library, 37 C 1 h; native PAGE at room temperature; high values mean tight binding). Conditions: protein: recombinant.
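Also: relative affinity from the bound to unbound sequence frequency ratio in Spec-seq.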

Binder	binding signal
B1	-8.95 lnKA
B2	-7.57 lnKA
B3	-8.4 lnKA
B4	-8.98 lnKA
B5	-8.87 lnKA
B6	-8.8 lnKA
B7	-8.95 lnKA
B8	-8.39 lnKA
B9	-8.48 lnKA
B10	-8.83 lnKA
B11	-8.62 lnKA
B12	-8.8 lnKA
B13	-8.66 lnKA
B14	-8.61 lnKA
B15	-8.56 lnKA
B16	-8.47 lnKA
B17	-8.66 lnKA

What follows are binders tested against d-enCas12a (Acidaminococcus sp., UniProt U2UMQ6 1-1307, E174R;S542R;K548R;D908A;E993A;D1235A) in the same assay as above. Conditions: protein: recombinant.

Binder	binding signal
B1	-5.94 lnKA
B2	-5.17 lnKA
B3	-5.65 lnKA
B4	-5.82 lnKA
B5	-5.81 lnKA
B6	-5.58 lnKA
B7	-5.72 lnKA
B8	-5.85 lnKA
B9	-2.19 lnKA
B10	-5.83 lnKA
B11	-5.74 lnKA
B12	-5.8 lnKA
B13	-5.81 lnKA
B14	-5.67 lnKA
B15	-5.39 lnKA
B16	-5.88 lnKA
B17	-5.83 lnKA

These binders were tested against d-enCas12a-Ultra (Acidaminococcus sp., UniProt U2UMQ6 1-1307, E174R;S542R;K548R;M537R;F870L;D908A;E993A;D1235A) in the same assay as above. Conditions: protein: recombinant.

Binder	binding signal
B1	-3.45 lnKA
B2	-1.7 lnKA
B3	-3.37 lnKA
B4	-3.56 lnKA
B5	-3.45 lnKA
B6	-2.94 lnKA
B7	-3.45 lnKA
B8	-3.33 lnKA
B9	-0.537 lnKA
B10	-3.31 lnKA
B11	-3.44 lnKA
B12	-3.4 lnKA
B13	-3.32 lnKA
B14	-3.37 lnKA
B15	-2.95 lnKA
B16	-3.38 lnKA
B17	-3.39 lnKA
